Sampled rows, rich in hits. Any-hit rate of the full collection: about 3%.
PPC-1+TRAIL kill – PPC-1 cancer cell killing with TRAIL present. PPC-1 cells + TRAIL, ATPLite viability luminescence. cell killing (% activity), % at 4 µM or 5 µM. 220,000 tested, 0.41% active. AID 1443;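 active = cell killing above 50% in the first pass at 4 µM, then a duplicate retest at 5 µM averaging 50% or more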
SENP8 block-1 – blocks the human protease SENP8; Q96LD8; purified SENP8, Z-RLRGG-aminoluciferin cleavage, luminescence; inhibition, % at 10 µM; 330,000 tested, 1.2% active; AID 2540; in the data active = inhibition above about 50%
Target sequence (Q96LD8 whole entry, looked up): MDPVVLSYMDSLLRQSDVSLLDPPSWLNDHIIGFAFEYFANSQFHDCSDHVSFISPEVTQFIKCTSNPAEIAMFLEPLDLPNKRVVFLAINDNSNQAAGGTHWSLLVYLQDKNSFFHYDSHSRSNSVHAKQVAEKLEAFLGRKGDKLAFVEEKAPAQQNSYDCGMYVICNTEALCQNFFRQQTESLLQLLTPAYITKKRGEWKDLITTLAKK
SENP6 block – blocks the human protease SENP6; Q9GZR1; Recombinant SENP6 catalytic domain, aminoluciferin luminescence; inhibition, % at 10 µM; 330,000 tested, 1.8% active; AID 2599;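 active = inhibition above about 50% at the single tested dose, limit read from the data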
Target sequence (Q9GZR1 628-1112 limits assumed): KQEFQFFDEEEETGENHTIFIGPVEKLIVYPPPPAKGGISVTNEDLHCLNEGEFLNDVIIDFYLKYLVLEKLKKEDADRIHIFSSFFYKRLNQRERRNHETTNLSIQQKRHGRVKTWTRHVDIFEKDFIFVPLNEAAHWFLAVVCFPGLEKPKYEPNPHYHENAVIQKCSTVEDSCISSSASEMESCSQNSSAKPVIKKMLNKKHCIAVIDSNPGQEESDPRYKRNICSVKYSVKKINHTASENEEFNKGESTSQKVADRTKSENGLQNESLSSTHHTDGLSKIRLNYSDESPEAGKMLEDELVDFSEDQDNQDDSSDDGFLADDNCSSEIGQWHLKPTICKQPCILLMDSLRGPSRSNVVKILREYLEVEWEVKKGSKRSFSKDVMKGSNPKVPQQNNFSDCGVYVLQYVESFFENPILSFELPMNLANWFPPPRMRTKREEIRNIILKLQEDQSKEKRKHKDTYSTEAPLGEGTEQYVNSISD
SENP8 block-2 – blocks human SENP8 cleavage of Nedd8 substrate. 360,000 tested, 0.64% active. inhibition, % at 20 µM. Q96LD8. recombinant SENP8, Nedd8 substrate fluorescence. AID 602440; in the data active = inhibition mostly above about 40%, no sharp cut-off; inactive = mostly below about 27%
SENP7 inh – SENP7 protease inhibition. recombinant SENP7, Z-RLRGG-aminoluciferin luminescence, 40 min. 330,000 tested, 1.5% active. Q9BQF6. inhibition, % at 5 µM. AID 434973;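 active = inhibition above about 50% at the single test dose, limit read from the data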
TRAIL sens C8 – caspase-8 TRAIL sensitization. 360,000 tested, 1% active. NB7+C8 cells + TRAIL, ATPlite viability luminescence. inhibition (viability loss, TRAIL sensitization), % at 10 µM;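 active = compounds causing at least 50% loss of cell viability in the single-dose screen, relative to plate controls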
Large screens that a line does not name were inactive.

O=C1/C(=C/C=C/c2ccco2)SC(=S)N1c1ccc(O)cc1	SENP8 block-2 46
CSc1ccc(-c2ccco2)nn1	none
CCOC(=O)/C(N=Nc1ccc(F)cc1)=C(/O)c1ccc([N+](=O)[O-])cc1	SENP8 block-2 43
COc1cccc(NC(=O)/C=C/c2ccccc2[N+](=O)[O-])c1	SENP8 block-1 90, SENP6 block 98, SENP7 inh 94
Cc1ccccc1NC(=O)CSc1nnc(-c2ccco2)c(-c2ccco2)n1	SENP8 block-2 42
O=C(CC12CC3CC(CC(C3)C1)C2)NCC(c1ccc(F)cc1)N1CCOCC1 (stereo not given)	none
O=C(CCl)N(c1ccccc1)C1CCCCC1	TRAIL sens C8 95
COc1ccc(-c2cc(-c3cc(OC)ccc3O)[nH]n2)cc1	none
Cc1cc(C(C)(C)C)ccc1OCC(=O)N/N=C\c1c(C)n(C)n(-c2ccccc2)c1=O	none (no result: PPC-1+TRAIL kill)
Cc1ccc(NC(=O)c2cc3c(s2)CCCC3)cc1	none
CCCCC(=O)OCC(=O)C1(O)Cc2c(O)c3c(c(O)c2C(OC2CC(NC(=O)C(F)(F)F)C(O)C(C)O2)C1)C(=O)c1c(OC)cccc1C3=O (stereo not given)	SENP8 block-2 45 (no result: PPC-1+TRAIL kill, SENP8 block-1, SENP6 block, SENP7 inh)
COC(=O)c1ccccc1NC(=S)N(Cc1ccc2c(c1)OCO2)Cc1cc2cc(OC)ccc2[nH]c1=O	none
O=C1/C(=C\c2ccc(Cl)c(Cl)c2)CN(C(=O)CCN2CCOCC2)C/C1=C/c1ccc(Cl)c(Cl)c1	TRAIL sens C8 93 (no result: PPC-1+TRAIL kill, SENP8 block-1, SENP6 block, SENP7 inh)
O=C(Nc1ccnn1C1CCN(Cc2ccn[nH]2)CC1)c1ccccc1	none (no result: PPC-1+TRAIL kill)
C[C@H](CO)N1C[C@H](C)[C@@H](CN(C)C(=O)Nc2ccccc2)Oc2ccc(NC(=O)Cc3ccccc3)cc2C1=O	none (no result: PPC-1+TRAIL kill)
Cc1c(Cl)cccc1NC(=S)N=Nc1c(O)n(CN2CCOCC2)c2ccccc12	PPC-1+TRAIL kill 53
Cc1csc2c(=O)sc(NC(=O)c3cccs3)nc12	none
CCN1CCN(CCCNC(=O)C2CCN(c3nnc(-n4c(C)ccc4C)s3)CC2)CC1	none (no result: PPC-1+TRAIL kill)
Cc1cc(NC(=O)Cc2ccccc2)nc2c1c(=O)oc1ccccc12	none
Nc1nc(CCl)nc(Nc2cccc3ccccc23)n1	TRAIL sens C8 95
O=C(NNC(=O)c1cccs1)c1cccc(F)c1	none (no result: PPC-1+TRAIL kill)
Nc1nc2sc3c(c2cc1C(=O)NCC(=O)O)CCCC3	TRAIL sens C8 51.6 (no result: PPC-1+TRAIL kill)
CC(=O)N(C)c1ccc(N=Nc2ccc3ncccc3c2)cc1	TRAIL sens C8 62 (no result: PPC-1+TRAIL kill, SENP8 block-1, SENP6 block, SENP7 inh)
Cc1ccc(NC(=O)CSc2nnc(-c3ccco3)c(-c3ccco3)n2)cc1	none
Cc1c(Cl)cccc1NC(=O)Cn1c(CCC(=O)O)ccc1-c1ccccc1	none (no result: PPC-1+TRAIL kill)
CCCC(=O)N(c1ccccc1)C1C=CS(=O)(=O)C1 (stereo not given)	none
COC(=O)Nc1nnc(-c2ccccc2OC)s1	SENP7 inh 67
O=C1CC(c2ccc(O)c(O)c2)Oc2c1ccc(O)c2O (stereo not given)	SENP8 block-2 51
CCOc1cc(/C=C/c2cc(C(=O)O)c3ccccc3n2)ccc1OC	TRAIL sens C8 58
COc1ccc(C[C@H](N)C(=O)N[C@H]2[C@@H](O)[C@H](n3cnc4c(N(C)C)ncnc43)O[C@@H]2CO)cc1	TRAIL sens C8 92 (no result: PPC-1+TRAIL kill)
O=C(N=Nc1c(O)n(Cc2ccccc2)c2ccccc12)c1ccncc1	SENP8 block-2 42
Cc1c(C(=O)Oc2ccc(-c3cnc4ccccc4n3)cc2)cccc1[N+](=O)[O-]	none
Cc1cc2nc3ccc(N(C)C)cc3nc2cc1N	SENP6 block 51, SENP8 block-2 81, TRAIL sens C8 52 (no result: PPC-1+TRAIL kill)
Cc1cc(C)c2sc(N(CCCN(C)C)C(=O)c3ccc(S(=O)(=O)N(C)Cc4ccccc4)cc3)nc2c1	none (no result: PPC-1+TRAIL kill)
C#CCOCCOCCOCCNc1nc(N2CCN(C(=O)CCCCCCCCCCNC(=O)[C@H](CCCCN)n3cc(C)nn3)CC2)nc(N2CCN(C(=O)CCCCCCCCCCNC(=O)[C@H](CCCN=C(N)N)n3cc(C[C@@H](C)CC)nn3)CC2)n1	none (no result: PPC-1+TRAIL kill, SENP8 block-2, TRAIL sens C8)
COc1cc(/C=C2\C(=O)N(c3ccc(NC(C)=O)cc3)N=C2c2ccccc2)ccc1O	none
COC(=O)c1ccc(-n2c(C)cc(C(=O)CCl)c2C)cc1	none
COc1ccc(NC(=O)CC(C)CC(=O)NCc2ccc(F)cc2)c(OC)c1 (stereo not given)	none (no result: PPC-1+TRAIL kill)
N#C/C(=N/Nc1ccc(OC(F)(F)F)cc1)C(N)=S	SENP6 block 79, SENP8 block-2 46
COc1ccccc1C(=O)N/C(=C\c1cn(S(=O)(=O)N(C)C)c2ccccc12)C(=O)NCCCN1CCOCC1	none (no result: PPC-1+TRAIL kill)
CCCCn1c(N)c(N(CCOC)C(=O)COC(=O)COc2ccc(CC)cc2)c(=O)[nH]c1=O	none (no result: PPC-1+TRAIL kill)
O=C(Nc1cnc2ccccc2c1)c1ccco1	SENP6 block 70, SENP7 inh 70
CN(c1ccccc1C(=O)Nc1ccc2c(c1)OCCO2)S(C)(=O)=O	none
Cc1ccc(-n2nnc(-c3cccnc3)n2)cc1	none (no result: PPC-1+TRAIL kill)
COc1ccccc1CNC(=O)C1Cc2cc(S(=O)(=O)N3CCCCC3)ccc2N1C(C)=O (stereo not given)	none (no result: PPC-1+TRAIL kill)
CSc1ccc(CN2CCN(S(=O)(=O)Cc3ccccc3)CC2)cc1	none (no result: PPC-1+TRAIL kill)
CCc1ccccc1C1C(=O)c2ccccc2C1=O	TRAIL sens C8 48 (no result: PPC-1+TRAIL kill)
Cc1nc(NC(=O)c2cncc(Br)c2)ccc1Br	none (no result: PPC-1+TRAIL kill)
Cc1nc(Cl)c(N=Cc2cccc([N+](=O)[O-])c2)c(Cl)n1	none (no result: PPC-1+TRAIL kill)
CCOc1ccc(-n2c(SCC(N)=O)nc3c([nH]c4ccccc43)c2=O)cc1	TRAIL sens C8 51
CC1=NN(c2ccccc2)C(=O)C1N=Nc1ccc(S(N)(=O)=O)cc1 (stereo not given)	SENP8 block-2 52
COc1ccccc1NC(=O)Nc1ccc(C(=O)N2CCCCC2)cc1	SENP8 block-1 91.4, SENP6 block 95.8, SENP7 inh 97.4
COc1ccc(S(=O)(=O)N2CCOCC2)cc1NC(=O)c1ccccc1-c1ccc(C(F)(F)F)cc1	none
COc1cc(C(c2c(C)[nH][nH]c2=O)c2c(C)[nH][nH]c2=O)ccc1OC(=O)c1cccc([N+](=O)[O-])c1	SENP8 block-2 42
CCOC(=O)Cc1csc(NC(=O)c2cc3ccccc3o2)n1	none
COc1ccccc1NC(=O)c1ccc2nc(C)c(C)nc2c1	none (no result: PPC-1+TRAIL kill)
CC(C)(C)c1ccc(-c2noc(CCC(=O)Nc3cccnc3)n2)cc1	TRAIL sens C8 50 (no result: PPC-1+TRAIL kill)
COc1ccccc1OCC(=O)N/N=C1\CCCCc2ccccc21	none
Fc1c(F)c(F)c(CSc2nc3ccccc3[nH]2)c(F)c1F	none
Cn1c(=O)c(C(=O)Nc2ccccn2)c(O)c2ccccc21	SENP7 inh 75, TRAIL sens C8 62
COc1ccc(C)cc1NC(=O)c1cc2ccccc2o1	none
